Here are results for 23 compounds from the supplement of paper PMC13094657.

± gives the standard deviation of the averaged measurements.

For the assay, the system named is MDA-MB-231. The assay can be described thus: kynurenine production, fold change vs DMSO IFNg/TNF control; higher = more kynurenine produced (less inhibition). The settings on record: pre-treatment time: 18 h then 24 h IFNg/TNF. In a few lines: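 After trichloroacetic acid and p-dimethylaminobenzaldehyde treatment, supernatants were read at 492 nm, with 0–100 μM standards. These came from MDA-MB-231 cells (7 × 10^4/well, 96-well plates) pre-treated 18 h with natural products in 0.1% DMSO and then exposed 24 h to IFNγ (1 U/ml) and TNF (6.25 ng/ml) at 37°C. Values for kynurenine production are fold changes over same-plate cytokine-stimulated vehicle wells, averaged over duplicate plates in the first screening round.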
Take `CC[C@@H](C(=O)[C@@H](C)[C@@H](O)[C@H](C)CCc1ccc(C)c(O)c1C(=O)O)[C@H]1O[C@](CC)([C@H]2CC[C@](O)(CC)[C@H](C)O2)C[C@@H]1C` [Lasalocid (sodium)] (compound dose: 10 uM): the kynurenine production was 0.37 ± 0.0038. The value for `CC(=O)OC/C1=C/[C@H]2[C@@H](OC(=O)/C=C/c3ccccc3)[C@@H](C)C[C@]2(OC(C)=O)C(=O)/C(C)=C/[C@@H]2[C@H](CC1)C2(C)C` [Euphorbia factor L7a] (compound dose: 10 uM) was 0.948 ± 0.035; that for `COc1ccc([C@H]2OC[C@H]3[C@@H]2CO[C@H]3c2ccc(O[C@@H]3O[C@H](CO)[C@@H](O)[C@H](O)[C@H]3O)c(OC)c2)cc1OC` [Phillyrin] (compound dose: 10 uM) was 0.866 ± 0.16. The value for `COC(=O)C1=CO[C@@H](O[C@@H]2O[C@H](CO)[C@@H](O)[C@H](O)[C@H]2O)[C@@H]2C(CO)=CC[C@H]12` [Geniposide] (compound dose: 10 uM) was 0.939 ± 0.023. In the case of `CC(=O)O[C@@H]1C[C@@]23C[C@@]24CC[C@H](O[C@@H]2OC[C@H](O)[C@H](O)[C@H]2O)C(C)(C)[C@@H]4CC[C@H]3[C@]2(C)[C@@H](O)[C@]34O[C@H](C[C@@H](C)[C@@H]3[C@@]12C)[C@@H](C(C)(C)O)O4` [Cimiracemoside D] (compound dose: 10 uM) it was 1.16 ± 0.22; in that of `CC(=O)OC[C@H]1O[C@@H](OC[C@H]2O[C@@H](OC(=O)[C@]34CCC(C)(C)C[C@H]3C3=CC[C@@H]5[C@@]6(C)CC[C@H](O[C@@H]7OC[C@H](O)[C@H](O)[C@H]7O[C@@H]7O[C@H](CO)[C@@H](O)[C@H](O)[C@H]7O)C(C)(C)[C@@H]6CC[C@@]5(C)[C@]3(C)CC4)[C@H](O)[C@@H](O)[C@@H]2O)[C@H](O)[C@@H](O)[C@@H]1O[C@@H]1O[C@@H](C)[C@H](O)[C@@H](O)[C@H]1O` [Acanthopanaxoside B] (compound dose: 10 uM), 1.01 ± 0.17.

`COC(=O)C1=CO[C@@H](O[C@@H]2O[C@H](CO)[C@@H](O)[C@H](O)[C@H]2O)[C@@H]2[C@H](C)O[C@@H](O)C[C@H]12` [Morroniside] (compound dose: 10 uM): the kynurenine production came to 1.22 ± 0.21. In the case of `C[C@H]1[C@H](C)CC[C@]2(C(=O)O)CC[C@]3(C)C(=CC[C@@H]4[C@@]5(C)CC[C@H](O)C(C)(C)[C@@H]5CC[C@]43C)[C@H]12` [3-Epiursolic Acid] (compound dose: 10 uM) it was 0.649 ± 0.08; in that of `CC(=O)O[C@@H](C[C@@H](C)C1=C2C[C@H](O)[C@H]3[C@@]4(C)CCC(=O)C(C)(C)[C@@H]4CC[C@]3(C)[C@@]2(C)CC1=O)[C@H]1OC1(C)C` [Alisol C 23-acetate] (compound dose: 10 uM), 0.989 ± 0.024; in that of `C=C(C)[C@@H]1CCC2=CC(=O)C[C@@H](C)[C@]2(C)C1` [Nootkatone] (compound dose: 10 uM), 0.932 ± 0.073. The value for `C[C@@H]1CC[C@]2(C(=O)O)CC[C@]3(C)C(=CC[C@@H]4[C@@]5(C)CC[C@H](O)[C@@](C)(CO)[C@@H]5CC[C@]43C)[C@@H]2[C@]1(C)O` [Rotundic acid] (compound dose: 10 uM) was 0.929 ± 0.021.

On to `CC(C)=CCC[C@@H](C)[C@@H]1CC[C@]2(C)C3=C(CC[C@@]12C)[C@@]1(C)CC[C@H](O)C(C)(C)[C@@H]1CC3` [Euphol] (compound dose: 10 uM), for which the kynurenine production came out at 1.008 ± 0.0013. The value for `Cc1cc(O)c2c(c1)C(=O)c1cc(O)cc(O[C@@H]3O[C@H](CO)[C@@H](O)[C@H](O)[C@H]3O)c1C2=O` [Emodin-8-glucoside] (compound dose: 10 uM) was 0.872 ± 0.14.

As to `C=C1C(=O)O[C@@H]2/C=C(\C)C[C@@H]3C=C(C[C@H](OC(=O)/C(C)=C\C)[C@@H]12)C(=O)O3` [Scabertopin] (compound dose: 10 uM), the kynurenine production was determined as 0.182 ± 0.087. In the case of `CC(C)=CCC[C@@H](C(=O)O)[C@H]1CC[C@@]2(C)C3=CC[C@H]4C(C)(C)[C@@H](O)CC[C@]4(C)C3=CC[C@]12C` [3-Dehydrotrametenolic acid] (compound dose: 10 uM) it was 0.83 ± 0.085; in that of `C[C@@H]1CC[C@]2(C(=O)O[C@@H]3O[C@H](CO)[C@@H](O)[C@H](O)[C@H]3O)CC[C@]3(C)C(=CC[C@@H]4[C@@]5(C)CC[C@H](O)[C@@](C)(CO)[C@@H]5CC[C@]43C)[C@@H]2[C@]1(C)O` [Pedunculoside] (compound dose: 10 uM), 1 ± 0.29; in that of `CC(=O)OCC1=CO[C@@H](OC(=O)CC(C)C)[C@H]2C1=C[C@H](OC(=O)CC(C)C)[C@]21CO1` [Valepotriate] (compound dose: 10 uM), 0.321 ± 0.04. In the case of `CC12CCC(CC1=O)C2(C)C` (stereo not drawn) [(+)-Camphor] (compound dose: 10 uM) it was 0.98 ± 0.25; in that of `CO[C@H]1O[C@@H]2O[C@@]3(C)CC[C@H]4[C@H](C)CC[C@@H]([C@H]1C)[C@@]24OO3` [Artemether] (compound dose: 10 uM), 0.37 ± 0.12. The value for `COC(=O)C1=CO[C@@H](O)[C@@H]2C(CO)=CC[C@H]12` [Genipin] (compound dose: 10 uM) was 0.76 ± 0.052; that for `CC(C)(O)[C@H]1CC[C@@](C)([C@H]2[C@@H](O)C[C@@]3(C)[C@@H]4C[C@H](O)[C@H]5C(C)(C)[C@@H](O)CC[C@@]56C[C@@]46CC[C@]23C)O1` [Cyclogalegenin] (compound dose: 10 uM) was 0.854 ± 0.064.

For the compound `CC1=CC23C(=O)C(C=C4COC(C)(C)OC4C24OC(C)(C)OC14)C1C(CC3C)C1(C)C` (stereo not drawn) [Ingenol-3,4,5,20-diacetonide] (compound dose: 10 uM), the kynurenine production was determined as 0.893 ± 0.14. With `COC(=O)C[C@](O)(CCCC(C)(C)O)C(=O)O[C@@H]1C(OC)=C[C@]23CCCN2CCc2cc4c(cc2[C@H]13)OCO4` [Homoharringtonine] (compound dose: 10 uM), the kynurenine production was determined as 0.125 ± 0.08.
